PubChem BioAssay AID485297 (National Center for Advancing Translational Sciences (NCATS), 2010)
The campaign covered roughly 320,000 compounds. About 9,100 (2.8%) were called active. About 3% were inconclusive and are not listed. Calls follow the shape of the dose curve; as a rule, active = well fitted activation curve with a large enough effect; inconclusive = small, poorly fitted or top-dose-only effect; inactive = no such curve, though single readings can be large or run the other way. This excerpt belongs to a sample that is enriched for actives.

Assay: qHTS Assay for Rab9 Promoter Activators; also: nearly all actives have a fitted effect of over 60% in size; as to activation, negative = inhibition: % of control where 0% means no effect
Conditions: Huh7 Rab9 promoter-luciferase reporter, luminescence, 24 h; series mostly up to 9.22 µM; activation, negative = inhibition: at the top concentration
Excerpt: NIH Chemical Genomics Center [NCGC] NIH Molecular Libraries Probe Production centers Network [MLPCN] MLPCN Grant: MH089537-01 Assay Submitter (PI): Yiannis A. Ioannou NCGC Assay Overview: Niemann Pick Type C (NPC) is a rare neurodegenerative lipidosis that is characterized by lipid storage in the endosomal/lysosomal system. Treatment modalities for this devastating disease are currently non-existent due to the severe obstacles associated with accessing the central nervous system with proteins or genes (Ioannou, 2000). We have developed a new paradigm, termed "Orphan Receptor Bypass Therapy" (ORByT), to address these disorders. This paradigm posits the existence of endogenous "suppressor" proteins whose expression can dramatically improve LSD pathogenesis. The goal is the identification/discovery of small chemical compounds that can modulate the expression of these proteins and provide a new treatment modality for these devastating disorders. One such protein whose overexpression reverses aspects of the NPC phenotype is Rab9. We have developed and optimized a cell based luciferase reporter assay in 1536 well format for the identification of up-regulators of the Rab9 promoter.
The Rab9 promoter is cloned in front of the luciferase reporter gene, therefore […] promoter activation results in luciferase expression. Frozen stock of the Rab9 promoter transfected Huh7 cells were obtained from the laboratory of Dr. Yiannis Ioannou (The Mount Sinai School of Medicine, New York, NY). Cells were propagated and maintained at NCGC in medium containing RPMI-1640 supplemented with 10% FBS, 2mM L-glutamine, and 50ug/ml penicillin/streptomycin. Cells were harvested in and plated for assays in OP-MEM I reduced-serum medium supplemented with 10% FBS. The Amplite luciferase reporter gene assay kit was purchased from ABD Bioquest and prepared/stored according to manufacturers recommendations. qHTS Assay Setup: 1.Dispensed 5ul of Huh7 cells stably expressing Rab9-luciferase at a density of 1500 cells per well 1536-well plates. 2.Incubate cells at 37C, 5% CO2, and 95% humidity for 2 hours. 3.Transferred 23nl per well of compound in DMSO solution. 4.Incubated at 37C, 5% CO2, and 95% humidity for 24 hours. 5.Dispensed 3ul per well of Amplite reagent(ABD Bioquest) per well. 6.Incubate at ambient for 10 minutes. 7.Read using the luminescence protocol on the ViewLux plate reader (Perkin Elmer).
Potency is read from the fitted curve at half-maximal effect.

activation, negative = inhibition, inactive:
O=C(Nc1ccon1)c1cccc(Cl)c1 -2.87%
COc1cc(C(=O)OCc2ccc([N+](=O)[O-])cc2)cc(OC)c1OC -2%
COc1ccccc1/C=C/C(=O)OCC(=O)NC1CCCCCC1 -1.16%
C[C@H](NC(=O)c1[nH]cnc1C(=O)Nc1nccs1)c1ccccc1 -3.31%
Cc1ccc(C(=O)Nc2ccc3c(c2)OCO3)cc1S(=O)(=O)N1CCCCC1 22%
O=S(=O)(NCCc1ccccn1)c1cc(Cl)cc(Cl)c1O 7.45%
C=CCn1c(SCC(=O)NC(=O)Cc2ccccc2)nc2ccccc2c1=O -2.86%
CC(=O)c1ccc(S(=O)(=O)NCCC(=O)N2CCN(c3ccccn3)CC2)cc1 -5.68%
Fc1cccc(Cl)c1COc1ccc(-c2nnco2)cc1 15.3%
COc1ccc2nc(C)cc(Nc3cccc(C(=O)O)c3)c2c1 0.435%
O=C(OCC(=O)N1CCN(C(=O)c2ccco2)CC1)c1ccc(Cl)c(Cl)c1 -2.48%
COc1ccc(C(=O)CSc2nnnn2C)c(OC)c1 -1.76%
CCCCN1Cc2c(nc3cc(-c4ccccc4)[nH]n3c2=O)C1=O -6.04%
NC1CCN(O)C1=O (stereo not given) -1.45% [at 46.1 µM]
O=S(=O)(NCc1ccc2c(c1)OCO2)c1cccc2nsnc12 1.17%
CN(C)c1ccnc2sc3c(=O)n(Cc4ccccc4)cnc3c12 -4.33%
O=C(CSc1nnc(Nc2ccccc2)s1)Nc1cccnc1Cl 0.496%
CN(C)CCCN(C(=O)c1ccc(S(=O)(=O)N2CCCCCC2)cc1)c1nc2ccc(Br)cc2s1 -1.22%
COc1cccc(NC(=O)CSc2nnc(-c3cccnc3)o2)c1 -3.19%
CNS(=O)(=O)c1ccc(C(=O)NCC(=O)NCCc2ccc3c(c2)OCCO3)cc1 -3.12%
Cc1ccc(C(=O)Cn2cc([N+](=O)[O-])nc2C)cc1 -6.84%
CCCN(CC(=O)NC(=O)NC1CCCCC1)CC(=O)Nc1cc(Cl)ccc1Cl 1.65%
Cc1csc(NC(=O)C2CCN(S(=O)(=O)c3ccccc3)CC2)n1 -7.34%
CCOC(=O)C(C)N(c1ccccc1Cl)S(C)(=O)=O (stereo not given) -1.61%
O=C(COC(=O)CCCN1C(=O)c2cccc3cccc(c23)C1=O)NC1CCS(=O)(=O)C1 (stereo not given) -1.11%
CN1CCN(S(=O)(=O)c2cccc(C(=O)Nc3cccc(S(N)(=O)=O)c3)c2)CC1 -8.11%
CCCN(CCC)c1ccc(C(O)c2nnc(-c3ccccc3)o2)cc1 (stereo not given) 25.4%
O=C(Nc1nc2cc3c(cc2s1)OCCO3)c1cccc(S(=O)(=O)N2CCOCC2)c1 6.06%
COc1ccccc1OCCNC(=O)C(CCSC)NC(=O)COc1ccccc1 (stereo not given) 13%
COc1ccc(S(=O)(=O)N2CCOCC2)cc1NC(=O)Cc1coc2cc(C)ccc12 -2.27%
O=C(N/N=C/c1cccc(Br)c1)c1ccc(N2CCCC2=O)cc1 -0.625%
CCCCN(CC(=O)Nc1cccc(S(=O)(=O)N2CCCC2)c1)Cc1nc2ccccc2c(=O)[nH]1 -5.14%
CCc1ccccc1NC(=O)CN(C)C(=O)c1cc(C2CC2)nn1-c1ccccc1 -6.71%
CCOc1ccc(NC(=O)CN(C)C(=O)CSc2ccccc2)cc1OCC 0.0845%
C[C@H](OC(=O)n1ccnc1)[C@@H]1O[C@@]2(C)CCC[C@@H]1O2 0.69%
O=C(COC(=O)c1ccccc1Cl)NC1CCCCCCC1 -4.83%
O=C(Nc1ccc(C(F)(F)F)cc1)c1cccc(-n2cnnn2)c1 0.871%
O=C(O)c1cccc(S(=O)(=O)N2CC=C(c3ccccc3)CC2)c1 0.495%
C=CCNc1nc(N)c(C(=C(C#N)C#N)c2ccccc2)s1 -0.832%
Cc1ccc(NS(=O)(=O)c2ccc3c(c2)CC(=O)N3)cc1Cl -0.719%
COc1ccc(-c2noc(CCCC(=O)NC3CCCC3)n2)cc1OC -5.38%
CCOc1ccc(S(=O)(=O)N2CCCCC2)cc1NC(=O)CN1CCCC1c1cccs1 (stereo not given) -24.3%
CCOc1ncccc1C(=O)Nc1ccc(S(=O)(=O)Nc2nc(C)cc(C)n2)cc1 -2.54%
Cc1ccc(C(=O)Oc2coc(CSc3nnc(NC(=O)c4cccs4)s3)cc2=O)cc1C 2.51%
CCOC(=O)CCCNC(=O)COC(=O)/C=C/c1ccc2c(c1)OCO2 1.1%
CCCCCN1CC(O)=C(c2nc(-c3ccc(Cl)cc3)cs2)C1=N -1.52%
CC(C)(C)OC(=O)N[C@H](C(=O)OC(C)(C)C)c1ccc(Br)cc1 -3.11%
COn1c(-c2ccc(Cl)cc2Cl)nc2ncccc21 -2.3%
CCOc1ccc(C(=O)Nc2ccncc2)cc1 24.6%
COc1ccc(C2COC(=O)C2=N)c(NC(=O)c2ccccc2)c1 (stereo not given) -5.53%
CCCCN(CC)C(=O)c1ccccc1Oc1ccccc1 -13.1%
CSc1ccccc1NC(=O)COC(=O)CCCOc1ccc(C)cc1 -2%
CC(=O)c1c(C)[nH]c(C(=O)COc2ccc3c(C)cc(=O)oc3c2)c1C -9.12%
CC(NC(=O)c1ccc(S(=O)(=O)Nc2ccccc2)cc1)c1ccc(S(N)(=O)=O)cc1 (stereo not given) 4.87%
Cc1ccccc1C(=O)NC(=S)Nc1ccc(N2CCN(C(=O)c3ccccc3)CC2)cc1 -8.82%
CN1CCC(N(C)S(=O)(=O)c2ccc(NC(=O)c3cccc(C#N)c3)cc2)CC1 -3.53%
COCCn1c(C)cc(C(=O)COC(=O)CNC(=O)c2ccco2)c1C -4.5%
O=C(CN1C(=O)NC2(CCCCC2)C1=O)N1CCN(C(=O)c2cccs2)CC1 1.86%
COc1ccccc1-c1nn(Cc2ccccc2)cc1C(=O)N1CCN(c2ncccn2)CC1 0.929%
COc1ccc(NC(=O)COC(=O)c2n[nH]c3ccccc23)c(OC)c1 3.04%
Cc1cccc(NC(=O)c2ccccc2NC(=O)C(C)(C)C)n1 -0.972%
CC(C)(CSc1nncn1/N=C/c1ccco1)NS(=O)(=O)c1ccc(Cl)cc1 -3.33%
CN(CC(=O)Nc1ccc(OC(F)(F)F)cc1)C(=O)C1CCC1 -5.11%
Cc1cccc(C)c1NC(=O)CNC(=O)c1ccc2c(c1)OCCO2 1.78%
CN(CC(=O)NCc1ccc2c(c1)OCO2)CC(=O)Nc1ccc(F)c(F)c1F -0.0955%
C=CCn1c(C)cc(C2=NNC(=NCC)SC2)c1C -38.6%
CCN(CC)c1ccc(C(=O)N/N=C/c2ccc(N3CCOCC3)cc2)cc1 0.331%
Cc1cc(O)cc(O)c1C(=O)Cc1cnn(-c2ccccc2)c1 1.31%
CCOc1ccc(NC(=O)CN(C)C(=O)c2cccc(S(=O)(=O)N3CCCC3)c2)cc1OCC -0.932%
CC(=O)c1c(C)[nH]c(C(=O)OCC(=O)Nc2c(C)cccc2C)c1C -11.3%
Cc1cccc(N(C)C(=O)CN2C(=O)COc3ccc(S(=O)(=O)N4CCCCCC4)cc32)c1 -3.86%
COc1ccc(/C=N\NC(=O)c2sc(N)nc2C)cc1OC 1.81%
COc1ccccc1Nc1nnc(SC(C)C(=O)NC2CC2)s1 (stereo not given) -3.09%
CC(=O)c1ccc2c(c1)OCCOCCOc1ccc(C(C)=O)cc1OCCOCCO2 0.828%
CC(=O)Nc1ccc(S(=O)(=O)Nc2nc(-c3ccc(C(C)(C)C)cc3)cs2)cc1 -2.13%
Nc1cccc(CCc2nc3ccccc3[nH]2)c1 3.01%
CCCc1nc2ccccc2c(=O)n1/N=C/c1ccc(O)c(O)c1 -10.3%
Cc1cc(C(=O)CSc2nc(N)cc(=O)[nH]2)c(C)n1-c1cccc(F)c1 -19.8%
Cc1cccc(C(=O)O)c1[N+](=O)[O-] -4.76%
C=CCN1C(=O)c2ccc(C(=O)N3CCC(C(=O)OCC)CC3)cc2C1=O -0.533%
C=CCn1c(=O)c(C(=O)Nc2ncccc2O)c(O)c2ccccc21 -1.04%
NS(=O)(=O)c1ccc2nc(NC(=O)CS(=O)(=O)c3ccc(F)cc3)sc2c1 7.22%
Cc1ccc2cc(/C=N/NC(=O)[C@@H]3CCCN3)c(Cl)nc2c1 -0.292%
O=C(Nc1cccc2cccnc12)c1cccc(Cl)c1 2.18%
CCOC(=O)Cc1csc(SCC(=O)Nc2ccc(C)cc2F)n1 -0.949%
CCn1c(=S)sc2c(=O)n(CC(=O)Nc3ccc(OC)cc3)c(C)nc21 3.7%
CCN(C(=O)CSc1ncnc2c1cnn2-c1ccccc1)C1CCS(=O)(=O)C1 (stereo not given) -1.86%

Potency, active:
N#Cc1ccc(C2N=C(c3ccccc3)NO2)cc1 (stereo not given) 1.78 µM
Cc1ccc(NC(=O)NC(=O)c2ccccc2)cc1F 0.398 µM
Cc1ccc(OC(=O)c2c(C)nn(-c3ccccc3)c2C)cc1 3.16 µM
C/C(=N\Nc1cccc(C(=O)O)c1)c1ccc2c(c1)Nc1ccccc1S2 3.16 µM
COC(=O)c1cn(CC(=O)NCc2cccs2)c2ccccc12 3.55 µM
Cc1ccc(-n2ncc3c(Nc4cccc(C(=O)O)c4)ncnc32)cc1 0.355 µM
CCOC(=O)/C(C#N)=C/c1ccc(N2CCCCC2)cc1 3.16 µM
O=C(NCCc1c[nH]c2ccccc12)c1cc2ccccc2oc1=O 3.98 µM
CC(C)OC(=O)c1sc2nc3c(cc2c1N)C(=O)CCC3 3.55 µM
CC(=O)c1cc(C#N)c(SCC(=O)C(C)(C)C)nc1C 2.51 µM
O=C(c1ccc(F)cc1)N1CCC(n2nnc3ccccc32)CC1 1.12 µM
CCC(=O)Nc1sc(C(=O)Nc2ccccc2)c(C)c1C(=O)OC 0.891 µM
COc1ccc(CN2C(=O)C(C)S/C2=N/N=C/c2ccco2)cc1 (stereo not given) 2.82 µM
O=C(O)c1cccc(NC(=S)N/N=C/c2c[nH]c3ccccc23)c1 3.55 µM
Nc1ccc(N=Nc2ccccc2Cl)c(N)n1 2.82 µM
O=C(/C=C/c1ccc(N2CCOCC2)cc1)c1ccccc1 4.47 µM
Cc1[nH]n(C(N)=S)c(=O)c1N=Nc1ccc(Cl)cc1Cl 3.98 µM
Cc1ccnc(Nc2nc3ccccc3s2)n1 1.41 µM
